Screening results as filed in PubChem.
LYPLA2 inh: blocks human lysophospholipase 2, a PME1 counter-screen | inhibition, % at 5.9 µM | recombinant LYPLA2, FP-Rh probe fluorescence polarization | O95372 | 320,000 tested, 0.38% active;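 active = inhibition above the screen-wide mean plus 3 SD, limit set per campaign, cut at about 26% in these data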;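 note: 0% = LYPLA2 with DMSO and 100% = wells lacking LYPLA2 enzyme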
GSTO1 inh: blocks human GSTO1 in RBBP9 counter-screen; 300,000 tested, 1.1% active; inhibition, % at 5.96 µM; AID 1974; recombinant GSTO1, activity-based probe fluorescence polarization; P78417;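 active = inhibition above the campaign mean inhibition plus 3 SD, cut at about 35% in these data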;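 note: 0% = GSTO1-1 with DMSO and 100% = wells lacking GSTO1-1 enzyme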
Fam108B counter: Fam108B inhibition, counter-screen for RBBP9 inhibitors. recombinant Fam108B, FP-Rh probe fluorescence polarization. inhibition, % at 9.51 µM. 300,000 tested, 0.33% active;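 active = inhibition above the screen mean inhibition plus 3 SD, computed separately per campaign, cut at about 18% in these data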;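 note: inhibitors lower polarization as less probe binds the enzyme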
PME-1 primary: blocks human protein phosphatase methylesterase 1; Q9Y570; recombinant PME-1, FP-Rh probe fluorescence polarization; inhibition, % at 5.9 µM; 320,000 tested, 0.53% active; AID 2130;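 active = inhibition above the campaign mean of all compounds plus 3 SD, cut at about 26% in these data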;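 note: competitive labeling of PME-1 active site by serine hydrolase directed probe; 0% = PME-1 with DMSO and 100% = wells lacking PME-1 enzyme; inhibitors block probe labeling so polarization falls and inhibition rises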
PAD4 inh: PAD4 (human) enzyme inhibition. recombinant PAD4, RCA probe fluorescence polarization. 330,000 tested, 0.41% active. inhibition, % at 6.36 µM. Q9UM07;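 active = percent inhibition above a cutoff equal to the mean of all tested compounds plus 3 SD, cut at about 15% in these data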;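 note: 0% = PAD4 with RCA probe and DMSO and 100% = probe without PAD4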
Target sequence (Q9UM07 whole entry, looked up): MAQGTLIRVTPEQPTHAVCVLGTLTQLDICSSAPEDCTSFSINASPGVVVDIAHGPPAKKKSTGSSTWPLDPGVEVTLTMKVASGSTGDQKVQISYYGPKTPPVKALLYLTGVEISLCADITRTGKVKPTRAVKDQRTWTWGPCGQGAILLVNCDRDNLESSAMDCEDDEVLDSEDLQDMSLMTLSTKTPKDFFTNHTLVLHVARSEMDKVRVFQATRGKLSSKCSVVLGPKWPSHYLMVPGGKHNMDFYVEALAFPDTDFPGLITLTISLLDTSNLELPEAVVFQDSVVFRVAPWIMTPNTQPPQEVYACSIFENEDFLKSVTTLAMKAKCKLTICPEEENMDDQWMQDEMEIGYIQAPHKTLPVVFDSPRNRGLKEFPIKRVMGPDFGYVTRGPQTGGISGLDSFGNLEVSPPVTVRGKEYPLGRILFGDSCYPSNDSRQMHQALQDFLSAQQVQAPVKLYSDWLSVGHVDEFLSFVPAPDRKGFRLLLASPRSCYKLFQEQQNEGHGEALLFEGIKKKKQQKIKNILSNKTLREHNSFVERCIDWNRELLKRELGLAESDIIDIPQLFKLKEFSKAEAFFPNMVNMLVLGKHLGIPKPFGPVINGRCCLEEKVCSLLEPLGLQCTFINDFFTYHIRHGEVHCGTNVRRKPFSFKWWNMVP
LYPLA1 counter: counter-screen for PME1 inhibitors: inhibitors of human LYPLA1; recombinant LYPLA1, FP-Rh probe fluorescence polarization; O75608; AID 2174; 320,000 tested, 0.16% active; inhibition, % at 5.9 µM;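 active = inhibition above the mean of all tested compounds plus 3 SD, set per campaign, cut at about 14% in these data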;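 note: inhibitors block serine hydrolase probe labeling of LYPLA1 so polarization falls; 0% = enzyme with DMSO and 100% = wells lacking LYPLA1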
* = called active by the depositor; · = not tested or not shown. In the library only some 1.8% were active in any assay of this set; here they are far more common.

SMILES | LYPLA2 inh | GSTO1 inh | Fam108B counter | PME-1 primary | PAD4 inh | LYPLA1 counter
O=C(Nc1ccc(N2CCOCC2)cc1)c1ccc2nc(-c3ccco3)c(-c3ccco3)nc2c1 | -2.8 | -0.3 | -6.0 | -1.4 | -1.6 | -5.2
CC/C(=N/O)c1cnnc(SC)n1 | 2.3 | -6.6 | 6.8 | 0.1 | -3.2 | 2.1
COc1cc2c(cc1OC)[C@H](Cc1ccc(O)cc1)NCC2 | 2.8 | 3.4 | -0.3 | -5.9 | -14.0 | -3.8
O=C(NCC1CCCO1)C1CCCN1C(=O)Nc1ccc(Cl)c(Cl)c1 (configuration not stated) | 2.6 | 0.4 | 1.1 | -2.8 | -3.0 | -4.3
Oc1ccccc1/C=N/Nc1cc(N2CCCC2)nc(N2CCCC2)n1 | -5.7 | 73.1* | 8.3 | 16.0 | -10.7 | -5.1
Cc1ccc(C)c(NC(=O)COC(=O)c2cccc3c2C(=O)c2ccccc2C3=O)c1 | -2.6 | -2.3 | 3.9 | 88.5* | 3.2 | -2.8
CC(C)c1ccc(/C=C2\SC(=S)N(CCC(=O)N3CCCCC3CCO)C2=O)cc1 (configuration not stated) | 4.8 | 2.8 | -3.3 | 5.0 | -10.4 | -1.2
CCOC(=O)N1CCN(c2cc(NCCC(=O)O)c3c4c(onc24)-c2ccccc2C3=O)CC1 | -2.8 | 59.8* | 6.2 | 16.0 | 6.8 | 1.6
COc1cc(OC)cc(C(=O)NCC(=O)OCc2ccc(Cl)c(Cl)c2)c1 | -6.2 | · | · | -0.6 | -1.8 | -8.1
COc1ccc(/C=C2\SC(=S)N(CCCC(=O)Nc3cccc(C(=O)O)c3)C2=O)cc1OC | 5.3 | -4.8 | -0.5 | -2.8 | -8.3 | -4.5
OCCN(Cc1ccccc1)c1ncnc2sccc12 | -2.4 | 0.1 | 3.1 | -0.7 | 1.8 | 0.6
CCOc1ccc(C(=O)NNC2CC(=O)N(Cc3ccc(Cl)cc3)C2=O)cc1OC (configuration not stated) | -2.2 | 3.1 | 3.5 | 1.5 | 0.2 | 0.4
CC(C)Oc1cccc(C(=O)C2CCCN(C(=O)c3ccc4c(c3)OCO4)C2)c1 (configuration not stated) | 3.4 | -2.0 | 2.1 | 10.8 | 3.1 | 0.8
CCCCCCCCC[n+]1cccc2c3ccccc3ccc21 | 18.9 | 6.8 | 3.1 | -8.5 | 5.6 | 0.4
O=c1cc(-c2ccccc2Cl)oc2c(NS(=O)(=O)c3cc(Cl)cc(Cl)c3O)ccc(O)c12 | -23.6 | 1.6 | 7.1 | 56.6* | -15.7 | -14.1
Cc1ccnc(NS(=O)(=O)c2ccc(NC(=O)c3ccc([N+](=O)[O-])s3)cc2)n1 | 7.9 | 36.7* | 0.5 | 2.5 | -1.8 | 4.3
O=C(COC(=O)c1ccc2c(c1[N+](=O)[O-])C(=O)c1ccccc1C2=O)NC1CC1 | -11.4 | 34.8 | -1.8 | 0.5 | -18.2 | -1.9
CCOC(=O)COc1ccc(/C=C2/C(=O)NN(c3ccc(F)cc3)C2=O)cc1OC | 0.1 | 6.0 | 12.2 | 1.4 | -0.4 | 1.4
CN1CCc2c(sc3nc(SCC(=O)N4CCOCC4)n(-c4ccc(Cl)cc4)c(=O)c23)C1 | -3.9 | 10.2 | -4.1 | 2.0 | 4.4 | -0.1
CC1=C([N+](=O)[O-])C(c2cccc(Br)c2)C2=C(N1)c1ccccc1C2=O (configuration not stated) | 6.5 | -16.5 | 14.9 | 33.5* | -6.2 | -12.0
O=C(NCc1cccnc1)C(=O)C1C(=O)Nc2ccccc21 (configuration not stated) | 5.9 | -4.6 | -0.4 | 2.1 | -2.3 | 2.1
O=Cc1[nH]c2ccccc2c1N(C(=O)CCl)c1ccc([N+](=O)[O-])cc1 | 5.8 | 73.3* | -5.1 | 2.5 | 10.6 | 1.6
Cc1nnc(-c2ccccc2)c(=O)n1/N=C/c1c(O)ccc2ccccc12 | -1.1 | 38.9* | 6.3 | 8.2 | -7.7 | 1.4
O=C(O)c1ccc2c(c1)C(=O)/C(=C/c1ccccc1)C2=O | 3.7 | 56.1* | 15.1 | -4.4 | 2.6 | 2.3
Cc1cccc(C)c1NC(=O)COC(=O)c1cccc2c1C(=O)c1ccccc1C2=O | -6.6 | -16.2 | -10.4 | 71.0* | -5.5 | 0.9
SMILES | LYPLA2 inh | GSTO1 inh | Fam108B counter | PME-1 primary | PAD4 inh | LYPLA1 counter
O=C(O)CCCNc1cc(N2CCC3(CC2)OCCO3)c2noc3c2c1C(=O)c1ccccc1-3 | -1.1 | 53.5* | 34.6* | -2.0 | 17.7* | 0.9
Cc1cc(C)c(NC(=O)COC(=O)c2cccc3c2C(=O)c2ccccc2C3=O)c(C)c1 | 2.3 | -2.6 | 9.7 | 46.4* | -5.5 | -5.4
CN1CCC(OC(=O)c2ccccc2)CC1 | 5.3 | 19.7 | 26.0* | 9.2 | -0.6 | 0.5
Cc1c(C(=O)N(C)C2CC(C)(C)NC(C)(C)C2)oc2c(F)cccc12 | 2.0 | -0.2 | 2.4 | 1.5 | -1.0 | -3.1
O=C1c2ccccc2C(=O)c2c(Nc3ccc(CCO)cc3)ccc(O)c21 | 27.1* | 39.0* | 17.2 | 28.7* | 4.5 | -2.6
O=C(CCC(F)(F)F)N1CCCC(N2CCN(c3cccc(Cl)c3)CC2)C1 (configuration not stated) | 30.2* | -1.8 | -6.9 | -5.9 | -2.5 | -1.4
O=C(CN1CCN(S(=O)(=O)c2ccc(Br)cc2)CC1)N/N=C/c1cc([N+](=O)[O-])ccc1Cl | -1.5 | -2.3 | 1.8 | 26.5* | 3.3 | -1.0
C/C(N)=N\S(=O)(=O)c1ccc(Cl)cc1 | 3.2 | 35.6* | -1.6 | -1.9 | -2.2 | -1.9
N#C/C(=C\c1ccc(-c2ccccc2[N+](=O)[O-])o1)C(=O)Nc1nc(-c2cccs2)cs1 | 12.3 | 18.5 | 5.9 | 29.1* | -8.9 | -12.8
O=C(CN1CCN(S(=O)(=O)c2ccc(Cl)cc2)CC1)NC1CC1 | 3.9 | -0.5 | 5.2 | 4.3 | 1.9 | -1.9
O=C(CCCC1=NS(=O)(=O)c2ccccc2N1)N1CCN(c2ccc([N+](=O)[O-])cc2)CC1 | 11.2 | -5.9 | -4.9 | -0.2 | 1.1 | 1.2
COc1ccc(OC)c(NC(=O)C2CCN(S(=O)(=O)c3cccs3)CC2)c1 | 0.3 | 1.9 | 2.1 | 3.9 | -2.2 | 1.6
O=C(COC(=O)COc1ccc(Cl)cc1Cl)Nc1cccnc1Cl | -3.4 | 35.4* | -0.8 | -0.2 | 5.6 | -4.5
CCOc1ccc(NC(=S)Nc2ccc(OCC)cc2)cc1 | -1.4 | 0.8 | -4.9 | -6.6 | -11.7 | -2.3
O=C1CSC(c2cccc([N+](=O)[O-])c2)N1c1ccccc1F (configuration not stated) | 1.6 | -1.5 | -1.7 | 5.7 | -1.4 | 1.3
O=C(O)c1ccc2cccnc2n1 | 5.8 | -1.0 | 5.3 | -0.7 | -6.5 | -3.6
O=c1c(-c2ccccc2)c(-c2ccccc2)oc2cc(O)cc(O)c12 | -6.5 | -10.0 | 7.6 | -3.7 | -2.9 | -5.0
CCN(CC)S(=O)(=O)c1ccc(NC(=O)Cc2cccs2)cc1 | -13.2 | 1.2 | 2.8 | -7.1 | -15.1 | -0.9
Cc1cccc(NC(=O)COC(=O)c2cccc3c2C(=O)c2ccccc2C3=O)c1C | 6.2 | 6.2 | 5.3 | 41.2* | -2.1 | -3.7
COc1ccc(N(C(=O)Cc2cccs2)C(C(=O)NC2CCCC2)c2ccncc2)cc1 (configuration not stated) | 7.1 | 2.5 | -3.8 | 4.6 | -3.0 | 3.0
Cc1cc(CSc2ccccc2)ccc1NC(=O)c1ccc(C)c([N+](=O)[O-])c1 | -2.7 | -2.3 | -4.4 | 1.0 | -1.0 | -2.1
O=C1C(Cl)=C(N2CCCC2)C(=O)N1c1ccc(F)cc1 | 2.8 | 35.4* | -1.8 | -0.1 | 2.8 | 1.2
O=C(NC1CCCC1)C(c1ccc(F)cc1)N(Cc1ccccc1Cl)C(=O)CCl (configuration not stated) | 2.0 | 72.1* | -1.3 | 2.2 | -0.6 | 2.3
